From PubChem BioAssay
Calls of active or inactive are those of the source.

Legend:
Albumin (Bos taurus) = Albumin (Bos taurus) (UniProt P02769); assay: compounds binding labelled BSA control protein – biochemical, small-molecule microarray, Alexa647 label, 635/667 nm fluorescence, artefact control for SMM control protein annotation, profiling panel (AID 1118); details: BSA-A647 binding, fluorescence 635 nm, higher = more signal;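 further: score merges 667 nm emission intensity and signal-to-noise per printed compound spot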
Chain of Albumin (Bos taurus) (P02769 whole entry, looked up): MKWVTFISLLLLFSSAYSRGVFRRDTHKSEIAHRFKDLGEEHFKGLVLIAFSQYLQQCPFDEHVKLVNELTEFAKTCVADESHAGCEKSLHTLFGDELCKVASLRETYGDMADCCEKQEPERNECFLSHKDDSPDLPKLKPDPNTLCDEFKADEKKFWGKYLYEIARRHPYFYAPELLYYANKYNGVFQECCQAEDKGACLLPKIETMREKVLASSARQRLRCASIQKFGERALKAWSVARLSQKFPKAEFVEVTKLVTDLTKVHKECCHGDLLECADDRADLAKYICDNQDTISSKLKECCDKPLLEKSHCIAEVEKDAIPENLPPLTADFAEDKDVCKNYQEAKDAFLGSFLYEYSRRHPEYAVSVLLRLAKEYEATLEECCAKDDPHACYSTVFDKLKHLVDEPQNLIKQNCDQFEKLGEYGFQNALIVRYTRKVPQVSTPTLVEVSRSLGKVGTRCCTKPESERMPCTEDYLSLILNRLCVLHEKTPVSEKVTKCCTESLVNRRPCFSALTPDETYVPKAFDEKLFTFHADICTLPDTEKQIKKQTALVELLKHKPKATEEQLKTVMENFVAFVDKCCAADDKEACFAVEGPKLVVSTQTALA

[1] = probe aXIP binding to arrayed compounds – biochemical, NeuroSMM set, 635/667 nm fluorescence, primary screen (AID 1119); details: small-molecule microarray, higher = more signal, called active from +8 up or from −8 down;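 further: probe is the protein aXip251-270 applied at 1 µg/mL to compound-printed slides; binding of probe to printed compounds measured as 667 nm fluorescence plus signal to noise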
[2] = probe aNOTCH3 binding on compound microarray – biochemical, small-molecule microarray, 635/667 nm fluorescence, primary screen (AID 1120); details: higher = more signal;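 further: probe is a biotin-tagged antibody raised against NOTCH3 rather than NOTCH3 protein; score merges spot fluorescence near 667 nm with spot signal to noise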
[3] = probe aNOTCH2 binding on compound microarray – biochemical, small-molecule microarray, 635/667 nm fluorescence, primary screen (AID 1121); details: higher = more signal;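 further: score merges feature fluorescence read at 667 nm with its signal to noise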
[4] = target: Carbonic anhydrase 2 (Homo sapiens) (UniProt P00918); assay: compounds binding carbonic anhydrase 2 – biochemical, small-molecule microarray, Alexa647-labelled CAII, profiling panel (AID 1122); details: CAII-A647 binding fluorescence, higher = more signal
[5] = COS7 lysate on small-molecule microarray, probe aHis, 635 nm (AID 1123); details: COS7 cell lysate, fluorescence, higher = more signal;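 further: z-score combines 667nm fluorescence intensity with signal-to-noise per printed compound spot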
[6] = probe aLAP1 signal on lysate-treated microarray – cell lysate, small-molecule microarray, COS7 lysate, primary screen (AID 1124); details: probe aLAP1, fluorescence, higher = more signal;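 further: lysate comes from COS7 cells expressing LAP1 and is applied at 0.3 µg/mL; score merges spot fluorescence near 667 nm with signal-to-noise over triplicate slides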
Sam68 (KHDRBS1) = assay: compounds binding KHDRBS1 protein – biochemical, small-molecule microarray, 635 nm fluorescence, primary screen (AID 1125); details: higher = more signal;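 further: score merges 667 nm channel intensity with signal to noise over triplicate slides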
[7] = system: Chordin-like protein 2 (CHRDL2); assay: compounds binding chordin-like 2 – biochemical, small-molecule microarray, 635 nm fluorescence, primary screen (AID 1126); details: fluorescence 635 nm, higher = more signal;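 further: printed compound slides probed with Chrdl2 protein at 4 µg/mL for 1 h at 4 C; score merges 667 nm emission intensity with signal to noise over three replicate slides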
[8] = target: Concanavalin-A (Canavalia ensiformis) (UniProt P02866); assay: compounds binding concanavalin A lectin – biochemical, small-molecule microarray, Alexa647 label, 635 nm, artefact control for SMM control protein annotation, primary screen (AID 1127); details: ConA-A647 binding fluorescence, higher = more signal;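 further: z combines 667 nm emission intensity with signal-to-noise across three replicate slides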
Chain of Concanavalin-A (Canavalia ensiformis) (P02866 whole entry, looked up): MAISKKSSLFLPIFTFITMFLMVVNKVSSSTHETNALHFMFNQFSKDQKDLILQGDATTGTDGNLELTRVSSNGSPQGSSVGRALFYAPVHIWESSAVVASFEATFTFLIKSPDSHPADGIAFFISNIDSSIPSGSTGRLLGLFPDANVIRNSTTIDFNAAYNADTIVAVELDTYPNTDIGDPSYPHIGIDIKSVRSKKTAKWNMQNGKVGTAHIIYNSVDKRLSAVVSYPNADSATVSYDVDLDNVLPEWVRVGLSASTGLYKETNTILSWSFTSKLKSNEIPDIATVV

| Structure (SMILES) | composite z-score (Albumin (Bos taurus)) | composite Z-score [1] | composite z-score [2] | composite z-score [3] | composite z-score [4] | composite z-score [5] | composite z-score [6] | composite z-score (Sam68 (KHDRBS1)) | composite z-score [7] | composite z-score [8] |
| --- | --- | --- | --- | --- | --- | --- | --- | --- | --- | --- |
| COCCCNC(=O)[C@@H]1c2ccccc2C(=O)N(c2ccc(C)cn2)[C@H]1c1ccc(CO)cc1 | -0.767 | 0.567 (inactive) | -0.644 | -0.18 | 0.0072 | -0.908 | -0.721 | -1.42 | -2.03 | -0.482 |
| C=CC[C@]1(C(=O)N2CCOCC2)N=C(c2ccc(OCCCO)cc2)O[C@H]1c1ccccc1CN=[N+]=[N-] | 0.971 | 0.0707 (inactive) | 0.533 | 0.0402 | 0.385 | 2.92 | 1.64 | 1.29 | -0.321 | 1.15 |
| COCCOC(=O)N1C(=O)[C@@]2(c3cc(C#CC4(O)CCCCCC4)ccc31)[C@H](C(=O)NC[C@H](O)c1ccccc1)[C@H]1C(=O)O[C@H](c3ccccc3)[C@H](c3ccccc3)N1[C@@H]2c1ccc(OCCO)cc1 | 0.067 | 0.244 (inactive) | -0.0328 | -0.0995 | 0.495 | 1.23 | 0.217 | 1.3 | 0.223 | 1.13 |
| CO[C@H]1O[C@H](CO)[C@@H](OC(=O)Nc2cccc(F)c2)[C@H](OC(=O)Nc2ccc3c(c2)OCO3)[C@H]1OC(=O)Nc1ccc2c(c1)OCO2 | 0.445 | 0.859 (inactive) | 0.0225 | -0.0508 | 0.728 | 2.23 | 0.315 | 1.3 | 0.163 | 0.731 |
| O=C1c2ccccc2[C@](Cc2ccccc2I)(C(=O)NCC(F)(F)F)[C@H](c2ccc(CO)cc2)N1Cc1ccccc1 | 0.684 | 0.341 (inactive) | -0.0183 | -0.112 | 0.593 | 2.19 | 0.321 | 1.18 | -0.213 | 1.11 |
| COCCOC(=O)N1C(=O)[C@@]2(c3cc(C#Cc4ccc(OC)cc4)ccc31)[C@H](C(N)=O)[C@H]1C(=O)O[C@H](c3ccccc3)[C@H](c3ccccc3)N1[C@@H]2c1ccc(OCCO)cc1 | -0.884 | 0.393 (inactive) | 0.43 | -0.0984 | 0.332 | 1.79 | 0.52 | 1.3 | 0.714 | 0.921 |
| CC(C)[Si](C#C[Si](C(C)C)(C(C)C)C(C)C)(O[C@H](C)c1cn(Cc2cccc(Cl)c2)nn1)C(C)C | 0.811 | -0.596 (inactive) | -0.0647 | -0.147 | 0.554 | 0.842 | -0.34 | 1.28 | 0.226 | 0.8 |
| COc1ccc([Si](C)(C)[C@H]2[C@H](CCO)O[C@@]3(C(=O)N(Cc4cccc(N5CCOC5=O)c4)c4ccccc43)[C@@H]2C)cc1 | 0.688 | 0.207 (inactive) | 0.0203 | -0.0942 | 0.281 | 1.04 | -0.15 | 0.996 | -0.0894 | 1.1 |
| COCCOC(=O)N1C(=O)[C@@]2(c3cc(C#CCNC(N)=O)ccc31)[C@H](c1ccc(OCCO)cc1)N1[C@H](c3ccccc3)[C@H](c3ccccc3)OC(=O)[C@H]1[C@@H]2C(=O)N1CCN(c2ncccn2)CC1 | 0.358 | 0.764 (inactive) | 0.31 | 0.09 | 0.2 | 0.887 | 0.558 | 1.29 | 0.908 | 1.11 |
| Cc1cc(C)c(C(O)C2C=CC3C(=O)N(c4ccccc4)C(=O)C3N2Nc2ccccc2)c(C)c1 (stereo not given) | 0.767 | 0.0805 (inactive) | 0.236 | 0.294 | 0.781 | 2.13 | 0.0109 | 1.3 | -0.194 | 1.18 |
| COc1cc(C(O)C2C=CC3C(=O)N(C)C(=O)C3N2NC(=O)OC(C)(C)C)cc(OC)c1OC (stereo not given) | 1.03 | 0.523 (inactive) | 0.576 | 0.46 | 0.682 | 2.63 | 0.954 | 1.26 | -0.217 | 0.92 |
| COCCCNC(=O)[C@@]1(Cc2ccccc2N=[N+]=[N-])N=C(c2ccc(OCCCO)cc2)O[C@H]1c1ccccc1CN=[N+]=[N-] | 0.771 | 0.103 (inactive) | 0.315 | 0.034 | 0.697 | 2.69 | 0.565 | 1.29 | -0.508 | 1.01 |
| COCCCNC(=O)[C@@]1(Cc2ccccc2I)c2ccccc2C(=O)N(Cc2ccccc2Cl)[C@H]1c1ccc(CO)cc1 | 0.681 | 0.432 (inactive) | -0.0492 | -0.139 | 0.344 | 0.184 | 0.438 | 0.902 | -0.105 | 0.752 |
| CCC[C@@H]1C[C@@]1(CCC)[C@@H](NC(=O)c1cccs1)c1ccc(Cl)cc1 | 0.259 | -0.222 (inactive) | -0.102 | -0.0617 | 0.247 | 0.855 | -0.199 | -0.0604 | -0.693 | -0.596 |
| CN(C)CCCCCCNC(=O)[C@@H]1C[C@@H]2C(=O)NCC(=O)N2[C@@H]1c1ccc(O)cc1 | -0.671 | 2.25 (inactive) | 0.173 | -0.126 | 0.683 | 2.86 | 0.328 | 1.33 | 1.4 | 1.21 |
| NC(=O)[C@@H]1[C@H]2C(=O)O[C@H](c3ccccc3)[C@H](c3ccccc3)N2[C@H](c2ccccc2OCCO)[C@@]12C(=O)Nc1ccc(C#CCCO)cc12 | 0.59 | -0.309 (inactive) | -0.218 | -0.147 | 0.71 | 0.663 | 0.148 | 0.13 | -0.68 | 1.18 |

| Structure (SMILES) | composite z-score (Albumin (Bos taurus)) | composite Z-score [1] | composite z-score [2] | composite z-score [3] | composite z-score [4] | composite z-score [5] | composite z-score [6] | composite z-score (Sam68 (KHDRBS1)) | composite z-score [7] | composite z-score [8] |
| --- | --- | --- | --- | --- | --- | --- | --- | --- | --- | --- |
| CN(C)CCCNC(=O)[C@@]1(Cc2ccccc2I)c2ccccc2C(=O)N(Cc2ccccc2Cl)[C@H]1c1ccc(CO)cc1 | 0.827 | -0.175 (inactive) | 0.175 | 0.2 | 0.522 | 1.44 | 0.507 | -0.035 | -1.09 | 1.09 |
| COCCCNC(=O)[C@]1(Cc2ccccc2CN=[N+]=[N-])N=C(c2ccc(OCCCO)cc2)O[C@@H]1c1ccccc1CN=[N+]=[N-] | 0.864 | 0.701 (inactive) | 0.364 | 0.309 | 0.613 | 2.28 | 1.09 | 1.29 | -0.0479 | 1 |
| COC(=O)[C@@]1(Cc2ccc(OC)cc2)[C@H]2c3cc(C(=O)N(C)C)n(CCF)c3C[C@H]2CN1C(=O)c1ccccc1 | 1.01 | 1.22 (inactive) | 0.292 | -0.0015 | 0.793 | 2.96 | 0.721 | 1.32 | -0.499 | 1.21 |
| CCCCC(O)C1C=CC2C(=O)N(Cc3ccccc3)C(=O)C2N1n1cnnc1 (stereo not given) | -0.0045 | 0.406 (inactive) | 0.0039 | -0.101 | 0.644 | 1.4 | 0.0713 | 1.01 | -0.0652 | 0.216 |
| C[C@@H]1ON(c2ccccc2)[C@H](c2ccccc2)[C@H]1C(=O)N1C(=O)OC[C@H]1Cc1ccccc1 | 0.215 | 0.477 (inactive) | -0.0057 | -0.14 | 0.303 | 0.514 | -0.0985 | 0.885 | 0.447 | 0.603 |
| [N-]=[N+]=NCc1ccccc1[C@H]1OC(c2ccc(OCCCO)cc2)=N[C@@]1(Cc1ccccc1)C(N)=O | 0.883 | -0.379 (inactive) | 0.391 | 0.0029 | 0.589 | 2.29 | 0.112 | 1.29 | -0.797 | 1.19 |
| COC(=O)[C@@]1(Cc2ccccc2)[C@H]2c3cc(C(=O)N4CCCC4)n(Cc4ccccc4)c3C[C@H]2CN1C(=O)c1ccccc1 | 0.76 | 0.689 (inactive) | 0.591 | 0.302 | 0.637 | 2.36 | -0.0361 | 0.5 | -0.883 | 0.914 |
| COCCOC(=O)N1C(=O)[C@@]2(c3cc(C#CCCO)ccc31)[C@H](c1ccc(OCCO)cc1)N1[C@H](c3ccccc3)[C@H](c3ccccc3)OC(=O)[C@H]1[C@@H]2C(=O)N1CCc2cc(OC)c(OC)cc2C1 | -0.627 | 0.443 (inactive) | 0.0893 | -0.0731 | 0.239 | 1.06 | 1.48 | 1.31 | 0.559 | 1.08 |
| [N-]=[N+]=NCc1ccccc1C[C@]1(C(=O)NCCN2CCOCC2)N=C(c2ccc(OCCCO)cc2)O[C@H]1c1ccccc1 | 0.528 | 0.356 (inactive) | 0.408 | -0.126 | 0.668 | 1.78 | 0.488 | 1.3 | -1.03 | 0.885 |
| COCCCNC(=O)[C@@]1(Cc2ccccc2)COC(c2ccc(OCCCO)cc2)=N1 | 0.838 | 0.6 (inactive) | 0.0813 | -0.0307 | 0.739 | 3.02 | 0.77 | 1.31 | -0.554 | 0.825 |
| COCCOC(=O)N1C(=O)[C@@]2(c3cc(C#CCCO)ccc31)[C@H](C(=O)N1CCc3cc(OC)c(OC)cc3C1)[C@H]1C(=O)O[C@H](c3ccccc3)[C@H](c3ccccc3)N1[C@@H]2c1ccc(OCCO)cc1 | 0.455 | 0.552 (inactive) | 0.19 | -0.147 | 0.476 | 1.54 | 0.765 | 1.3 | 0.956 | 1.09 |
| CC1CC/C=C\[C@H]2OC34C=CCN(c5ccc(Cl)cc5)C(=O)[C@H]3N(C(CO)C(C)C)C(=O)[C@]4(C)C2C(=O)O1 (stereo not given in full) | 0.788 | -0.0965 (inactive) | -0.28 | -0.174 | 0.859 | 0.253 | 0.438 | -0.932 | -0.169 | -0.983 |
| COCCOC(=O)N1C(=O)[C@@]2(c3cc(C#CC4(O)CCCCCC4)ccc31)[C@H](C(=O)N1CCN(c3ncccn3)CC1)[C@H]1C(=O)O[C@H](c3ccccc3)[C@H](c3ccccc3)N1[C@@H]2c1ccc(O)cc1 | 0.886 | 0.528 (inactive) | -0.0006 | -0.0795 | 0.35 | 1.12 | 0.73 | 1.22 | -0.35 | 1.11 |
| [N-]=[N+]=NCc1ccccc1[C@H]1OC(c2ccc(OCCCO)cc2)=N[C@@]1(Cc1ccccc1N=[N+]=[N-])C(=O)N1CCCCC1 | -0.0584 | -0.202 (inactive) | 0.374 | 0.104 | 0.559 | 2.97 | 0.608 | 1.29 | 0.0975 | 0.988 |
| CC(C)NC(=O)[C@@H]1c2ccccc2C(=O)N(Cc2cc(C(F)(F)F)cc(C(F)(F)F)c2)[C@H]1c1ccc(CO)cc1 | 0.52 | 1.21 (inactive) | -0.0931 | -0.0052 | 0.298 | 2.38 | 0.706 | 1.3 | 0.0933 | 1.09 |
